From publication PMC5700166
Where a chain is given by its changes, count along the chain named.

Tests used:
Assay in all cases: protein-binding microarray (PBM); PBM: ~300 nM protein, 6 mM HEPES pH 7.8, 80 mM KCl, 0.5 mM EDTA, 0.5 mM EGTA, 6% glycerol, 35 ng/ul poly-dIdC, 1% milk, 1 h, room temperature; Ap Aiptasia and Nv Nematostella (sea anemones) / Co Capsaspora / Aq Amphimedon (sponge) / Dm Drosophila / Hu human; RHD is the Rel homology domain; high values mean tight binding
Conditions in all cases: dsDNA, one strand shown
[1] = target: T1, GST-Ap-NF-kB RHD (Exaiptasia pallida (Aiptasia), UniProt A0A913YAJ5 2-422)
T1 sequence: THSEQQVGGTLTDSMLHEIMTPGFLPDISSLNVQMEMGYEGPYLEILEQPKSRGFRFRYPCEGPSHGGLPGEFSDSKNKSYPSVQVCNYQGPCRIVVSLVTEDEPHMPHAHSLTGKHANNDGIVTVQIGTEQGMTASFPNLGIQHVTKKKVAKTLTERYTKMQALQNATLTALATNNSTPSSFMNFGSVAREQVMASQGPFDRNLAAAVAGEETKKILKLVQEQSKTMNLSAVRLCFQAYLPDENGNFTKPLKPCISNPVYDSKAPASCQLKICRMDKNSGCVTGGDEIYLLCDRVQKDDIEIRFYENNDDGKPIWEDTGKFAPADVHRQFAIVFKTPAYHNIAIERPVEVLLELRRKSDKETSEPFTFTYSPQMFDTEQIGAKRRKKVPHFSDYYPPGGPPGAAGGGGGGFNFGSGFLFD

[2] = target: T2, GST-Nv-NF-kB (Cys allele) (Nematostella vectensis, UniProt E5G601 2-411)
T2 sequence: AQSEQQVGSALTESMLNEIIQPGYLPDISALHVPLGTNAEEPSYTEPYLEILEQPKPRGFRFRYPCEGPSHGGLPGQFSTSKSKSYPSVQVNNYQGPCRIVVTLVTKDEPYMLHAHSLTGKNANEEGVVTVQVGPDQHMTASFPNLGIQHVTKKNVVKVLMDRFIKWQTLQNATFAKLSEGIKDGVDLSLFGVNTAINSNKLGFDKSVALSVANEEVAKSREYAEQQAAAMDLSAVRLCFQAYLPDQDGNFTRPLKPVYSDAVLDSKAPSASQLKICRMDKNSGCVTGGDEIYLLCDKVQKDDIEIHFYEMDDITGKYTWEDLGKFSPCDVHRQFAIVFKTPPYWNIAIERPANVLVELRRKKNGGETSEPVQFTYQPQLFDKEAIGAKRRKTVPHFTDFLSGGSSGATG

[3] = target: T3, GST-Nv-NF-kB (Ser allele) (Nematostella vectensis, UniProt A7UNT2 2-411)
T3 sequence: T2 sequence with Q21R, C66S, S207N, E215Q, V217A, E225K, A268E, D399E

[4] = target: T4, GST-Co-NF-kB (Capsaspora owczarzaki, UniProt F1ARL5 200-546)
T4 sequence: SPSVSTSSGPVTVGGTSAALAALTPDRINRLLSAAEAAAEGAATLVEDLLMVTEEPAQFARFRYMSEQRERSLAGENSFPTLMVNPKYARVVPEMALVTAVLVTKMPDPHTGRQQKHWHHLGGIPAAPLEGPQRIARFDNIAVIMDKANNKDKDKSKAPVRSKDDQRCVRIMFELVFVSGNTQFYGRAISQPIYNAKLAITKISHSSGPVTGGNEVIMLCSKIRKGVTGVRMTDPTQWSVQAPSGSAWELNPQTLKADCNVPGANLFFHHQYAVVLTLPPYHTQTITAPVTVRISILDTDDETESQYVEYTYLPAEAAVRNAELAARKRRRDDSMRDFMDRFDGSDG

[5] = target: T5, GST-Dm-Relish (Drosophila melanogaster, UniProt Q94527 99-473)
T5 sequence: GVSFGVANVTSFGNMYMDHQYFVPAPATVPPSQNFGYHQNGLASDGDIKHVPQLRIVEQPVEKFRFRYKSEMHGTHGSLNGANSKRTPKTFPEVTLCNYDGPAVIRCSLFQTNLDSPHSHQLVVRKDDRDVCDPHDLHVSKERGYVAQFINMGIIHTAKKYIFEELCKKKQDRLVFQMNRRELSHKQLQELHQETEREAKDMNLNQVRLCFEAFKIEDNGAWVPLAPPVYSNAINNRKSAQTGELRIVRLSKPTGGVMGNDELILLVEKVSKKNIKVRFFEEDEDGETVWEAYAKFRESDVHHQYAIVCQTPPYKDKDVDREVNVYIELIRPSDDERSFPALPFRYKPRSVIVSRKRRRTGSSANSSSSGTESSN

[6] = target: T6, GST-Aq-NF-kB (Amphimedon queenslandica, UniProt A9Y5G7 2-389)
T6 sequence: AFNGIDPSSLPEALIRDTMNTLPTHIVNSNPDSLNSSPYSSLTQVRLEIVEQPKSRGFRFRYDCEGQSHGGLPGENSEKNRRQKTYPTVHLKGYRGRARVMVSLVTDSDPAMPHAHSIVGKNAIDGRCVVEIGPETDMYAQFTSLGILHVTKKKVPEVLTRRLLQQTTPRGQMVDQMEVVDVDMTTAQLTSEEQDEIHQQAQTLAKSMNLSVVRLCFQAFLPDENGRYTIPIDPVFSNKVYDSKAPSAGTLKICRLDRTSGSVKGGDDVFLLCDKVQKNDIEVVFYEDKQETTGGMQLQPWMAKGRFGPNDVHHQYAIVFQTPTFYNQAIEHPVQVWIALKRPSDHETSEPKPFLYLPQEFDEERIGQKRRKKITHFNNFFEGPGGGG

[7] = target: GST-Hu-p50 (Homo sapiens, UniProt P19838 7-356)
Chain of GST-Hu-p50 (P19838 7-356): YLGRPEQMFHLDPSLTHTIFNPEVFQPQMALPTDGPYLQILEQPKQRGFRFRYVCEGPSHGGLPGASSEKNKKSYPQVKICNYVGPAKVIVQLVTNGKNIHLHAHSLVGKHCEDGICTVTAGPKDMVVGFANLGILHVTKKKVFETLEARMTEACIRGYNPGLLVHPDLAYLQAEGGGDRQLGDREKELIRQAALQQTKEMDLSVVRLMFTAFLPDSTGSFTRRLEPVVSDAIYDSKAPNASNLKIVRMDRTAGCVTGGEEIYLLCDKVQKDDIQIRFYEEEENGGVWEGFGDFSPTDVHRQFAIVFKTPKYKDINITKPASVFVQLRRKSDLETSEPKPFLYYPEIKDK

| Sequence | binding signal [1] [z-score] | binding signal [2] [z-score] | binding signal [3] [z-score] | binding signal [4] [z-score] | binding signal [5] [z-score] | binding signal [6] [z-score] | binding signal [7] [z-score] |
| --- | --- | --- | --- | --- | --- | --- | --- |
| CCGATTAACATCAAGAGATTCCCTGATGTTAATCGGGTCTTGATTCGCTTGACGCTGCTG | 3.17 | 3.88 | 3.73 | 2.46 | 2.38 | 4.06 | 2.78 |
| CCGATTAACATCAAAAATCTCCCTGATGTTAATCGGGTCTTGATTCGCTTGACGCTGCTG | 3.7 | 6.51 | 6.86 | 3.4 | 2.94 | 6.14 | 4.72 |
| CCGATTAACATCAGGGGGATCCATGATGTTAATCGGGTCTTGATTCGCTTGACGCTGCTG | 7.42 | 5.12 | 6.25 | 4.25 | 7.45 | 5.46 | 5.74 |
| CCGATTAACATCAACGAATCCCCTGATGTTAATCGGGTCTTGATTCGCTTGACGCTGCTG | 6.25 | 6.07 | 8.58 | 2.93 | 4.84 | 3.82 | 5.69 |
| CCGATTAACATCACTATATCCCCTGATGTTAATCGGGTCTTGATTCGCTTGACGCTGCTG | 4.49 | 4.08 | 5.9 | 3.51 | 2.01 | 2.75 | 3.18 |
| CCGATTAACATCAGGGGGTTGGATGATGTTAATCGGGTCTTGATTCGCTTGACGCTGCTG | 4.25 | 3.25 | 4.6 | 2.05 | 4.45 | 3.38 | 4.51 |
| CCGATTAACATCACGGGATTCCCTGATGTTAATCGGGTCTTGATTCGCTTGACGCTGCTG | 6.4 | 6.23 | 5.14 | 2.93 | 10.2 | 7.3 | 4.17 |
| CCGATTAACATCAGGGGAACAAATGATGTTAATCGGGTCTTGATTCGCTTGACGCTGCTG | 3.88 | 4.83 | 5.44 | 7.72 | 3.13 | 4.15 | 3.24 |
| CCGATTAACATCAAAATGTCCCCTGATGTTAATCGGGTCTTGATTCGCTTGACGCTGCTG | 6.81 | 6.47 | 7.12 | 5.57 | 6.24 | 5.89 | 5.58 |
| CCGATTAACATCAATTTCCCAGGTGATGTTAATCGGGTCTTGATTCGCTTGACGCTGCTG | 2.16 | 2.4 | 3.53 | 3.41 | 1.61 | 2.15 | 3.21 |
| CCGATTAACATCAAATTTCCCAATGATGTTAATCGGGTCTTGATTCGCTTGACGCTGCTG | 2.25 | 4.12 | 3.77 | 3.94 | 2.51 | 3.58 | 3.39 |
| CCGATTAACATCAGGGGAATCTATGATGTTAATCGGGTCTTGATTCGCTTGACGCTGCTG | 8.26 | 8.91 | 10.6 | 7.29 | 5.84 | 5.95 | 6.51 |
| CCGATTAACATCAGGGGCCCCCCTGATGTTAATCGGGTCTTGATTCGCTTGACGCTGCTG | 7.09 | 3.78 | 2.88 | 3.01 | 7.07 | 7.54 | 4.57 |
| CCGATTAACATCACGAATTTCCCTGATGTTAATCGGGTCTTGATTCGCTTGACGCTGCTG | 4.28 | 5.72 | 6.67 | 4.33 | 2.13 | 5.22 | 4.46 |
| CCGATTAACATCAAGGGGGTACTTGATGTTAATCGGGTCTTGATTCGCTTGACGCTGCTG | 4.81 | 3.89 | 4.77 | 2.92 | 2.88 | 3.78 | 4.47 |
| CCGATTAACATCAAGGGGGATCCTGATGTTAATCGGGTCTTGATTCGCTTGACGCTGCTG | 8.33 | 6.38 | 7.04 | 3.07 | 8.84 | 6.34 | 6.91 |
| CCGATTAACATCAGGGCGCCCCCTGATGTTAATCGGGTCTTGATTCGCTTGACGCTGCTG | 6.07 | 4.59 | 3.38 | 1.95 | 5.55 | 7.98 | 4.97 |
| CCGATTAACATCAGGGGGTATAATGATGTTAATCGGGTCTTGATTCGCTTGACGCTGCTG | 5.4 | 3.26 | 4.36 | 5.2 | 3.02 | 3.48 | 4.16 |
| CCGATTAACATCAGACTTTCCCCTGATGTTAATCGGGTCTTGATTCGCTTGACGCTGCTG | 6.18 | 7.69 | 8.83 | 7.36 | 4.9 | 6.81 | 5.61 |
